About 14,000 (4.5%) of roughly 310,000 compounds showed an effect of 50% or more. The effect is printed as a negative number. What follows is part of a selection rich in strong results, with near analogues and random picks from the rest.
Target: human ether-à-go-go-related gene (hERG) potassium channel (human, UniProt Q12809)
Experiment: primary screen, population patch clamp on CHO cells stably expressing hERG; higher = less effect of the substance
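Note: peak tail current of the secondary pulse compared with the same well before compound.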

human ether-à-go-go-related gene (hERG) potassium channel, sequence (Q12809 whole entry, looked up): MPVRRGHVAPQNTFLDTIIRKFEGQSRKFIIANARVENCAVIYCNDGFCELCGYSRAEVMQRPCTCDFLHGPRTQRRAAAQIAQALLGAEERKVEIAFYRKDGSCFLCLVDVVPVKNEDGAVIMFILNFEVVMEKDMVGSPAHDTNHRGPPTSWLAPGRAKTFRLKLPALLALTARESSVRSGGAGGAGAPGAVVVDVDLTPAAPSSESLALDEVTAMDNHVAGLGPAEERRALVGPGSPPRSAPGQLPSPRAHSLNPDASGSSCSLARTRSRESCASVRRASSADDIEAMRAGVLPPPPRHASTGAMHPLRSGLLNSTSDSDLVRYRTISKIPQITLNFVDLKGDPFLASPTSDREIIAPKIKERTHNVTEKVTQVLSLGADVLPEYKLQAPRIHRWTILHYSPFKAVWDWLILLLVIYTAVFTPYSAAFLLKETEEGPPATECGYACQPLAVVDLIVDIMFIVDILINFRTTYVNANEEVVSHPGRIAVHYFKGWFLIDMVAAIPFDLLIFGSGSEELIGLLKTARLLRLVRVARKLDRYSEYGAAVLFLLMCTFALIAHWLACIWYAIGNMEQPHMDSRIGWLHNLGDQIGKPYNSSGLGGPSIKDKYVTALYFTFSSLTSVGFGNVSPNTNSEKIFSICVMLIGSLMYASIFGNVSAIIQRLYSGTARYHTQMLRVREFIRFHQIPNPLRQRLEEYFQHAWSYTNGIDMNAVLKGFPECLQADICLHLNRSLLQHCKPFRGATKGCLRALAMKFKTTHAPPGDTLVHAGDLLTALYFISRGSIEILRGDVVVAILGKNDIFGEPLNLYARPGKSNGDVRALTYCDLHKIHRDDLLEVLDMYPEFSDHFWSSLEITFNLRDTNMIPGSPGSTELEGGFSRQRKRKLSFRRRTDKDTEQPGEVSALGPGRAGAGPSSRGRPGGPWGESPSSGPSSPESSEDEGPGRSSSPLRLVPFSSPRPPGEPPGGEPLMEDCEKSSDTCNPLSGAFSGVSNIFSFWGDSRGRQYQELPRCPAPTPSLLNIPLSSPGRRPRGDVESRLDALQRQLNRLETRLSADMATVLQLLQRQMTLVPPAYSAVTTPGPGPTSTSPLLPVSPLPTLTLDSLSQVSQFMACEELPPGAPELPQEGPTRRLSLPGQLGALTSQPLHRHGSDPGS

Going from `CC(C)(C)NC(=O)C(=O)NNC(=O)COc1ccc(Br)cc1` to `C=C(C)c1cccc(C(C)(C)NC(=O)Nc2ccc(OC)cc2)c1`, the “hERG current change (%, negative = inhibition) at 10uM” value rises from 5.23% to 8.48%.

Compared with `O=C(Cn1nnc(-c2ccccc2Cl)n1)N1CCN(S(=O)(=O)c2ccc(Cl)cc2)CC1`, `O=C(c1cc(-c2ccccc2Cl)nc2ccccc12)N1CCOCC1` is higher in “hERG current change (%, negative = inhibition) at 10uM” value: -18% for the first, -6.68% for the second.

First: CNC(=O)COc1coc(CN2CCN(C(=O)c3ccco3)CC2)cc1=O
Second: CCCNC(=O)COc1coc(CN2CCN(C(=O)c3ccco3)CC2)cc1=O
The “hERG current change (%, negative = inhibition) at 10uM” value of the first is higher: 7.13% for the first, 3.56% for the second.

First: O=C(c1ccco1)N1CCN(Cc2cc(=O)c(OCc3ccccc3Cl)co2)CC1
Second: O=C(c1ccco1)N1CCN(Cc2cc(=O)c(OCc3ccccc3F)co2)CC1
The “hERG current change (%, negative = inhibition) at 10uM” value of the first is lower: -56.2% for the first, -30.4% for the second.

First: CC(C)(C)NC(=O)COc1coc(CN2CCN(C(=O)c3ccco3)CC2)cc1=O
Second: Cc1ccc(C)c(COc2coc(CN3CCN(C(=O)c4ccco4)CC3)cc2=O)c1
The “hERG current change (%, negative = inhibition) at 10uM” value of the first is higher: 20.1% for the first, -100% for the second.

Compared with `Cc1cccc(COc2coc(CN3CCN(C(=O)c4ccco4)CC3)cc2=O)c1`, `O=C(c1ccco1)N1CCN(Cc2cc(=O)c(OCc3cccc(Cl)c3)co2)CC1` is lower in “hERG current change (%, negative = inhibition) at 10uM” value: -50.7% for the first, -74.7% for the second.

Compared with `CC(Oc1coc(CN2CCN(C(=O)c3ccco3)CC2)cc1=O)c1ccccc1` (stereo not drawn), `Cc1ccc(COc2coc(CN3CCN(C(=O)c4ccco4)CC3)cc2=O)cc1` is lower in “hERG current change (%, negative = inhibition) at 10uM” value: 11.5% for the first, -48.4% for the second.

First: COC(=O)COc1coc(CN2CCN(c3cccc(Cl)c3)CC2)cc1=O
Second: O=C(c1ccco1)N1CCN(Cc2cc(=O)c(OCc3c(F)cccc3Cl)co2)CC1
The “hERG current change (%, negative = inhibition) at 10uM” value of the first is higher: -11.4% for the first, -58% for the second.

First: Cc1ccc(C)c(OCC(=O)N2CCN(C(=O)c3ccco3)CC2)c1
Second: O=C(c1ccco1)N1CCN(Cc2c(F)cccc2Cl)CC1
The “hERG current change (%, negative = inhibition) at 10uM” value of the first is higher: -8.23% for the first, -9.87% for the second.

First: CC(C)CN(C(=O)COc1ccc(Br)cc1C=O)C1CCS(=O)(=O)C1 (stereo not drawn)
Second: CN(C(=O)COC(=O)c1cc(-c2ccccc2Cl)nc2ccccc12)C1CCS(=O)(=O)C1 (stereo not drawn)
The “hERG current change (%, negative = inhibition) at 10uM” value of the first is higher: -25.4% for the first, -30.9% for the second.

Going from `COc1ccc(O)c(-c2cn[nH]c2-c2cccs2)c1` to `COc1ccc2c(c1)nc(SCC(O)c1ccccc1)n2C` (stereo not drawn), the “hERG current change (%, negative = inhibition) at 10uM” value falls from 7.6% to -60.2%.

Compared with `O=C(CNC(=O)Cc1ccccc1)N=Nc1c(O)[nH]c2ccc(Br)cc12`, `CCN(CC(=O)NCC(=O)Nc1cccc(C)c1C)Cc1ccccc1` is lower in “hERG current change (%, negative = inhibition) at 10uM” value: 24.7% for the first, 5.6% for the second.

Going from `O=C(CSc1nc2ccccc2c(=O)[nH]1)Nc1ccccc1C(F)(F)F` to `CN(CC(=O)Nc1ccc(Cl)c(C(F)(F)F)c1)C(=O)Cc1n[nH]c(=O)c2ccccc12`, the “hERG current change (%, negative = inhibition) at 10uM” value falls from -2.68% to -16.2%.

First: C=CCNC(=O)c1cc(-c2ccccc2O)on1
Second: Cc1cc(C(F)F)n2ncc(C(=O)NCCc3ccccc3Cl)c2n1
The “hERG current change (%, negative = inhibition) at 10uM” value of the first is higher: 8.16% for the first, -56.7% for the second.

Compared with `C=CCn1nc([N+](=O)[O-])nc1Sc1cccc2cccnc12`, `COc1ccccc1CCNC(=O)c1cnn2c(C(F)F)cc(C)nc12` is lower in “hERG current change (%, negative = inhibition) at 10uM” value: -2.55% for the first, -33.6% for the second.

Going from `O=[N+]([O-])CC(=Nc1ccc(Cl)cc1)N/N=C\c1oc(O)c2ccccc12` to `Cc1nc(C(=O)Nc2ccccc2Cl)cc2c1[nH]c1ccccc12`, the “hERG current change (%, negative = inhibition) at 10uM” value falls from 5.58% to 0.837%.

Going from `O=c1cc(CO)occ1OCc1c(F)cccc1Cl` to `Cc1cc(=O)oc2ccc(OCc3ccccc3)cc12`, the “hERG current change (%, negative = inhibition) at 10uM” value falls from 9.21% to 5.11%.

First: CCN(CC)C(C(=O)Nc1ccc(C(C)C)cc1)c1ccc2c(c1)OCO2 (stereo not drawn)
Second: CC(C)C(=O)Nc1ccc2c(c1)C(=O)NC2=O
The “hERG current change (%, negative = inhibition) at 10uM” value of the first is lower: -9.99% for the first, 14.3% for the second.

Going from `CCOc1cc(C)c(S(=O)(=O)N2CCCC2)cc1C` to `COc1ccc(NC(=O)c2oc3ccc(S(=O)(=O)N4CCOCC4)cc3c2C)cc1`, the “hERG current change (%, negative = inhibition) at 10uM” value rises from -14.6% to 3.58%.

First: COc1ccc(CCN(C(=O)c2snc(C(N)=O)c2N)C(C)C(=O)NC2CCCCC2)cc1OC (stereo not drawn)
Second: Cc1cc(C)cc(N(CC(=O)NC2CCCC2)C(=O)CNC(=O)c2cccs2)c1
The “hERG current change (%, negative = inhibition) at 10uM” value of the first is lower: -13.9% for the first, 18% for the second.

First: Cc1cc(C(F)F)n2ncc(C(=O)NCCc3ccc(Cl)cc3)c2n1
Second: Cc1cccc(CCNC(=O)COc2cc(=O)n(C)c3ccccc23)c1
The “hERG current change (%, negative = inhibition) at 10uM” value of the first is lower: -45% for the first, -17.6% for the second.

Compared with `CCOC(=O)N1CCC(N(CCN(C)C)C(=S)Nc2cccc(Cl)c2C)CC1`, `CCN(CCCNC(=O)C1CCC(=O)N1Cc1ccccc1Cl)c1cccc(C)c1` (stereo not drawn) is lower in “hERG current change (%, negative = inhibition) at 10uM” value: 12.5% for the first, -64.5% for the second.

Compared with `O=C(CCC(=O)Nc1cccc(C(F)(F)F)c1)NCC1CCCO1` (stereo not drawn), `CC1=C(C(=O)OCC2CCCO2)C(c2cccc(C(F)(F)F)c2)C2=C(CC(c3ccco3)CC2=O)N1` (stereo not drawn) is lower in “hERG current change (%, negative = inhibition) at 10uM” value: 11.1% for the first, 6.09% for the second.

First: COc1ccc(C2C(C(=O)OCC3CCCO3)=C(C)NC3=C2C(=O)CC(c2ccco2)C3)cc1O (stereo not drawn)
Second: CC1=C(C(=O)OCC2CCCO2)C(c2ccccc2OC(C)C)C2=C(CC(c3ccco3)CC2=O)N1 (stereo not drawn)
The “hERG current change (%, negative = inhibition) at 10uM” value of the first is higher: 5.72% for the first, -57.8% for the second.

Compared with `CCC(C)c1ccccc1OCCCN(C)Cc1ccccc1` (stereo not drawn), `CCN(CCCNC(=O)COc1cc(=O)n(CC)c2ccccc12)Cc1ccccc1` is higher in “hERG current change (%, negative = inhibition) at 10uM” value: -27% for the first, -19.8% for the second.

Compared with `CCN1CCCC(OC(=O)C(c2ccccc2)c2ccccc2)C1.Cl` (stereo not drawn), `Cl.O=C(OC1CCN(CCCl)CC1)C(c1ccccc1)c1ccccc1` is higher in “hERG current change (%, negative = inhibition) at 10uM” value: -66.1% for the first, 11% for the second.

Going from `CCN1CCCC(OC(=O)Nc2ccccc2)C1` (stereo not drawn) to `CCN1CCCC(OC(=O)c2cc(-c3ccccc3Cl)nc3ccccc23)C1.Cl` (stereo not drawn), the “hERG current change (%, negative = inhibition) at 10uM” value falls from 2.47% to -65.3%.

Going from `CN1CCC(N(C)C(=O)c2cc(-c3ccccc3Cl)nc3ccccc23)CC1.Cl` to `CCN1CCCC(OC(=O)c2cc(-c3ccc(C)cc3)nc3ccccc23)C1.Cl` (stereo not drawn), the “hERG current change (%, negative = inhibition) at 10uM” value rises from -84.3% to -8.97%.

First: O=C(OCn1nnc2ccccc2c1=O)c1cc(-c2ccccc2Cl)nc2ccccc12
Second: CCN(CCCNC(=O)COc1cc(=O)n(C)c2ccccc12)c1ccccc1
The “hERG current change (%, negative = inhibition) at 10uM” value of the first is higher: 12.8% for the first, -41.3% for the second.

Going from `O=c1c(-c2ccccc2)[n+]([O-])c2ccccc2n1O` to `CCN(CCCNC(=O)COc1cc(=O)n(CC)c2ccccc12)c1ccccc1`, the “hERG current change (%, negative = inhibition) at 10uM” value falls from -9.6% to -52.5%.

First: CCOc1ccccc1NC(=O)Cc1cccs1
Second: O=C(CCc1ccccc1)Nc1ccccc1C(=O)NCc1ccco1
The “hERG current change (%, negative = inhibition) at 10uM” value of the first is higher: 3.18% for the first, 0.64% for the second.

Compared with `O=C(NCCCN1CCCCC1)c1ccc(CS(=O)c2ccc(F)cc2)o1` (stereo not drawn), `CCN(CCCNC(=O)C1CCC(=O)N1Cc1ccc(F)cc1)c1cccc(C)c1` (stereo not drawn) is lower in “hERG current change (%, negative = inhibition) at 10uM” value: -0.35% for the first, -18.3% for the second.

Going from `Br.O=C(Cn1c(NCCCO)nc2ccccc21)c1ccc(F)cc1` to `CCN(CCCNC(=O)COc1cc(=O)n(C)c2ccccc12)c1cccc(C)c1`, the “hERG current change (%, negative = inhibition) at 10uM” value falls from -9.54% to -51%.

First: Cc1ccc(C(c2sc3nc(C)nn3c2O)N2CCN(c3ccccc3)CC2)cc1 (stereo not drawn)
Second: Cc1ccc(C(c2sc3nc(C)nn3c2O)N2CCN(c3ccc(F)cc3)CC2)cc1 (stereo not drawn)
The “hERG current change (%, negative = inhibition) at 10uM” value of the first is higher: -5.32% for the first, -65.2% for the second.

First: Oc1c(C(c2cccs2)N2CCN(c3ccccc3)CC2)sc2ncnn12 (stereo not drawn)
Second: Oc1c(C(c2cccs2)N2CCN(c3cccc(Cl)c3)CC2)sc2ncnn12 (stereo not drawn)
The “hERG current change (%, negative = inhibition) at 10uM” value of the first is lower: -33.6% for the first, -26.5% for the second.

First: Oc1c(C(c2cccs2)N2CCN(c3ccc(F)cc3)CC2)sc2ncnn12 (stereo not drawn)
Second: Cc1nc2sc(C(c3ccc(F)cc3)N3CCOCC3)c(O)n2n1 (stereo not drawn)
The “hERG current change (%, negative = inhibition) at 10uM” value of the first is lower: -66% for the first, 9.62% for the second.

First: COC(=O)[C@@]12CCCN1[C@H](c1ccc(-c3ccccc3)cc1)[C@@H]1C(=O)N(C)C(=O)[C@@H]12.O=C(O)C(F)(F)F
Second: CC1CC(C)CN(CC(=O)N2CCCc3c2c(=O)oc2ccc(OCc4ccccc4)cc32)C1 (stereo not drawn)
The “hERG current change (%, negative = inhibition) at 10uM” value of the first is lower: -6.67% for the first, -4.71% for the second.

Compared with `COc1ccc2c(c1)nc(SCC(=O)C(C)(C)C)n2C`, `COc1ccc2c(c1)nc(SCC(C)O)n2C` (stereo not drawn) is higher in “hERG current change (%, negative = inhibition) at 10uM” value: -2.82% for the first, 18% for the second.

Going from `COC(=O)c1cc(NS(=O)(=O)c2cccc(Cl)c2)ccc1N1CCOCC1` to `CC(=O)Oc1ccc2oc(=O)c3c(c2c1)CCCN3C(=O)CN1CCOCC1`, the “hERG current change (%, negative = inhibition) at 10uM” value falls from 2.66% to 1.97%.

Compared with `CCn1c(=O)cc(OCC(=O)NCCC(C)C)c2ccccc21`, `CCN(CCCNC(=O)C1CCC(=O)N1Cc1ccc(C)cc1)c1cccc(C)c1` (stereo not drawn) is lower in “hERG current change (%, negative = inhibition) at 10uM” value: 0.0582% for the first, -24.9% for the second.

First: COc1ccc(N2CCN(C(=O)C34CCC(C)(C(=O)C3)C4(C)C)CC2)cc1 (stereo not drawn)
Second: CC1CCN(CC(=O)N2CCCc3c2c(=O)oc2ccc(OCc4ccccc4)cc32)CC1
The “hERG current change (%, negative = inhibition) at 10uM” value of the first is higher: -0.453% for the first, -10.5% for the second.

Compared with `COc1ccc(-n2nc3c(c2NC(=O)c2ccc(Br)o2)CS(=O)(=O)C3)cc1`, `O=C(CN1CCCC1)N1CCCc2c1c(=O)oc1ccc(OCc3ccccc3)cc21` is lower in “hERG current change (%, negative = inhibition) at 10uM” value: -16.4% for the first, -65.6% for the second.

First: COC(=O)Nc1ccc(S(=O)(=O)N2CCC(C(=O)N(C)C3CCCCC3)CC2)cc1
Second: O=C(CN1CCCCC1)N1CCCc2c1c(=O)oc1ccc(OCc3ccccc3)cc21
The “hERG current change (%, negative = inhibition) at 10uM” value of the first is higher: 9.22% for the first, -54.6% for the second.

`COC(=O)CCC(=O)NC(=S)Nc1cc(Cl)ccc1Cl` was tested, and the “hERG current change (%, negative = inhibition) at 10uM” value was 10.5%.
